Reference: ChEMBL document CHEMBL4513216, “Probing the Open Global Health Chemical Diversity Library for Multistage-Active Starting Points for Next-Generation Antimalarials” (ACS Infect Dis, 2020)
About 8,600 (12%) of roughly 69,000 compounds showed an effect of 50% or more. The sample as a whole holds a higher share of strong results than the screen did.

Each compound was assayed on Plasmodium berghei (assay: Screen against P. berghei liver stage (PbLuc), transformed with Luciferase, at 10uM). Details: tested at 10 uM.
Type: functional, HepG2

Row | Compound | INHIBITION [%]
1 | CN(C)C(=O)C1CCC2(CCN(C(=O)Nc3ccc(F)cc3)CC2)O1 (stereo unspecified) | 31.2
2 | O=C1CCC2(CCC(NC(=O)NCc3cccnc3)CC2)N1 (stereo unspecified) | 35.8
3 | Cc1cc(CN2CCN(C(=O)CCc3ccco3)CC2)on1 | 14
4 | CN1CCOC[C@H]1c1nc(C(C)(C)C)c[nH]1 | 50.2
5 | CC1CN(Cc2ccccn2)CCN1c1ccc2nncn2n1 (stereo unspecified) | 31.9
6 | Cc1nn(C)cc1S(=O)(=O)NCC(c1ccccc1)N1CCCCCC1 (stereo unspecified) | 36.7
7 | COc1ccccc1N1CCN(C(=O)NC(C)c2nncn2C)CC1 (stereo unspecified) | 9.14
8 | Cc1nnc(N2CCOC(C)(C(=O)N(C)C)C2)c2ccccc12 (stereo unspecified) | -9.51
9 | Cc1nc(Nc2ncc(C)s2)cc(C2CCCN2S(C)(=O)=O)n1 (stereo unspecified) | 50.8
10 | CC(O)CN1CCC(CN(C)CC(=O)NC2CCOCC2)CC1 (stereo unspecified) | -8.31
11 | COc1cc(C)sc1C(=O)NCCC(=O)N(C)Cc1ccccc1 | 66.3
12 | Cc1noc(C)c1CN1C[C@@H]2CCCO[C@@H]2[C@H](Nc2ccccn2)C1 | 16.4
13 | CCOC(=O)CNC(=O)NCc1cc(C)n(-c2ccc(OC)cc2)c1C | 21.7
14 | CCC(C)N(Cc1cccnc1)Cc1ccc2c(c1)OCCO2 (stereo unspecified) | 52.5
15 | CN1C[C@@H]2COC[C@]2(C(=O)NCc2cccs2)C1 | 4.02
16 | CC1=Nc2c(c(O)nn2C(C)C)C(c2cnn(C)c2)S1 (stereo unspecified) | 21.7
17 | CC(C)n1cc(-c2c(C#N)c(N)nc3c2COCC3)cn1 | 34.5
18 | O=C(CC1CNCCO1)N1CCC(c2cc(N3CCCC3)ncn2)CC1 (stereo unspecified) | -23.2
19 | CCOc1ccc(Cl)c(C(=O)N2CCN(CC(O)CC)CC2)n1 (stereo unspecified) | 14.1
20 | CN(CC(=O)N1CCCN(Cc2cscn2)CC1)c1cnccn1 | 13.9
21 | OC(COCc1cccs1)CSc1nnc2ccccn12 (stereo unspecified) | 56.5
22 | Cn1cc(CN2C[C@@H]3COC[C@@H](C(=O)N4CCCCO4)[C@@H]3C2)cn1 | 39.8

Row | Compound | INHIBITION [%]
23 | Cc1n[nH]c(C)c1C1CCCN1C(=O)NCC(=O)NC(C)(C)C (stereo unspecified) | 43.3
24 | CC(=O)NCC1CCC2(CCN(c3ncc(C)cn3)CC2)O1 (stereo unspecified) | -4.21
25 | CCn1cc(S(=O)(=O)N2CCN(C(=O)c3cc(Br)cs3)CC2)c(C)n1 | 38.3
26 | Cn1cc(CNC2CCS(=O)(=O)C2)c(-c2cc3ccccc3o2)n1 (stereo unspecified) | 35
27 | Cc1cc(C2CCCN(C(=O)Cc3csc(C(C)C)n3)C2)n[nH]1 (stereo unspecified) | -23.8
28 | CC(C)CCNC(=O)c1c(-n2cnnn2)sc2c1CCCC2 | 23.4
29 | Cc1c(C(=O)N2CCCN(S(C)(=O)=O)CC2)cnn1C | -4.96
30 | CC1(C)CN(C(=O)c2ncc(F)cc2F)CCC1(O)CN1CCOCC1 (stereo unspecified) | 76.3
31 | CCCNC(=O)c1cc2c(c3ccccc3n2C)n1C(=O)N(C)C | 26.2
32 | Cc1cnc(CN2CCN(C(C)c3nc(C)no3)CC2)cn1 (stereo unspecified) | -14.8
33 | CC(Cn1cccn1)NCc1nc(-c2ccsc2)no1 (stereo unspecified) | 1.78
34 | CCN1CCc2c(cccc2NC(=O)CN(C)C2CCSC2)C1 (stereo unspecified) | 34.1
35 | O=C(c1ccnc(C2CCNCC2)c1)N1CCCOCC1 | 42.6
36 | CC(C)N1CCOC(CC(=O)N2CCCN(Cc3ccncc3)CC2)C1 (stereo unspecified) | 58.5
37 | CCc1c(C)n(CCOC)c2nc3ccccc3n2c1=O | -7.81
38 | c1cnc(NCc2cncc3c2CCN(CC2CC2)C3)nc1 | 48.4
39 | O=C(c1nc(N2CCCC2)ncc1Cl)N1CCN(Cc2ccsc2)CC1 | 72.1
40 | NS(=O)(=O)N1CCc2ccc(NC(=O)Cc3ccc(F)cc3)cc21 | 22.9
41 | CCN1CC2(CCC1=O)CCN(c1ccc(C(C)=O)cn1)CC2 | 5.46
42 | O=C(C1CCOCC1)N1CCOC(CC2CCCCC2)C1 (stereo unspecified) | 54.8
43 | c1ccc(CCN2CCOC(CNc3cccnn3)C2)nc1 (stereo unspecified) | -71.2
44 | Cc1ccc(CN2CC[C@H]3C[C@H](C(=O)N4CCCO4)O[C@@H]3C2)o1 | 38.5

Row | Compound | INHIBITION [%]
45 | CN(C)S(=O)(=O)N1CCCC(c2cccc(Cc3ccccc3F)n2)C1 (stereo unspecified) | 15.9
46 | Cc1occc1C(=O)N1CCC2(CC1)CC(OCc1ccccn1)CO2 (stereo unspecified) | 31.1
47 | Cc1ccc2c(cnn2CCC(=O)NCc2csc(C3CC3)n2)c1 | 26.9
48 | CN(C)Cc1cccc(-c2cccnc2C(=O)NCc2ccccn2)c1 | 14.85
49 | CCn1ncc(S(=O)(=O)N[C@@H]2CC[C@@H](n3ccnc3C)[C@@H]2O)c1C | 4.9
50 | O=C(NCc1nnc2n1CCCC2)c1cn(-c2ccccc2)nn1 | 36.4
51 | Cn1ccc(C(=O)N2CCN(c3ccccn3)CC2)cc1=O | 36.1
52 | COc1ccc(CCCC(=O)N2CCCC(n3cncn3)C2)cc1 (stereo unspecified) | 54.8
53 | Cc1cnccc1-c1cnn(CCNC(=O)C(C)(C)C)c1C1CC1 | 39.7
54 | CN(Cc1nc(C(F)(F)F)cs1)C(=O)CCc1cccnc1 | -7.53
55 | O=C(CC1CC1)N[C@@H]1CN(Cc2ccco2)C[C@@H]2CCCO[C@@H]21 | -2.17
56 | O=C(N[C@@H]1CCC[C@@H](N2CCOCC2)[C@@H]1O)c1cnn2cccnc12 | -32.2
57 | CN(Cc1nc(Cc2cccc(C(F)(F)F)c2)no1)C(C1CC1)C1CC1 | 27.6
58 | O=C(c1cnn2cccnc12)N1CCCC(n2ccnc2)C1 (stereo unspecified) | 2.3
59 | COCC(=O)N1CC[C@H]2C[C@H](c3nc(C)no3)O[C@@H]2C1 | -41.2
60 | N#CCCN1CC(O)CN(C(=O)c2cccc(C(F)(F)F)c2)CC1=O (stereo unspecified) | 57
61 | Cc1cc(C(=O)N2CCCN(Cc3cnn(C)c3)CC2)no1 | 27.335
62 | CSCC(=O)N1CCc2c(cnc(C)c2-c2noc(-c3cscn3)n2)C1 | 16.7
63 | O=C1CO[C@@H]2CN(S(=O)(=O)c3ccc(F)cc3)C[C@H]2N1 | 82.2
64 | c1cnc(N2CCCC3(CCN(Cc4cccs4)C3)C2)nc1 (stereo unspecified) | -20.8
65 | CCCc1noc(CCC(=O)N2CCCC2c2cccc(OC)c2)n1 (stereo unspecified) | -34
66 | O=C(N[C@@H]1CCN(Cc2cc3ccccc3s2)C[C@H]1O)c1cccnc1 | 22

Row | Compound | INHIBITION [%]
67 | O=C(c1ccccc1)N1CCC[C@]2(C[C@@H](OCc3ccccn3)CO2)C1 | 49.7
68 | CC(C)C(=O)N1CCC(Cc2nccnc2Nc2ccccn2)CC1 | 23.4
69 | CCN(Cc1c(F)cccc1Cl)c1cc(C2CCNCC2)nc(C)n1 | 39.6
70 | O=C(Cn1nnn(-c2cccs2)c1=O)N(CC1CCOC1)C1CC1 (stereo unspecified) | 51.7
71 | Cc1nc(NCC2CC2)nc2c1COCC21CCN(S(=O)(=O)C2CC2)C1 (stereo unspecified) | 66
72 | CCn1c(CC2CCN(C(=O)C3COCCO3)CC2)nn(C)c1=O (stereo unspecified) | 9.56
73 | CS(=O)(=O)NCCC(=O)Nc1cnn(-c2ccccc2Cl)c1 | 7.08
74 | COc1ccccc1CCN(C)C(C)c1nc(-c2cccnc2)no1 (stereo unspecified) | 68.1
75 | Cc1nc(N2C[C@H]3CNC[C@H]3C2)c2sccc2n1 | 55.6
76 | Cc1cc(C)n(CC2CCCCN2C(=O)c2ccsc2)n1 (stereo unspecified) | -3.2
77 | CCN1CC2(CCC1=O)CCN(Cc1cccc(OC(F)F)c1)CC2 | -9.39
78 | C1CCC(c2nnc3sc(C4CCOC4)nn23)C1 (stereo unspecified) | 16.7
79 | Cc1noc(Cl)c1CC(=O)N1CCC(Nc2cccnn2)CC1 | 18.04
80 | CCN(CC)C(=O)Nc1cccc(Oc2ccccn2)c1 | 20
81 | c1cnn(CC2CCCCN2Cc2nc(-c3ccsc3)no2)c1 (stereo unspecified) | 0.914
82 | CNS(=O)(=O)c1cccc(C(C)NCc2ccco2)c1 (stereo unspecified) | 55.1
83 | CCCn1cc(NC(=O)Nc2ccc(F)c(C(=O)NC)c2)cn1 | 11.3
84 | CC(C)c1ocnc1C(=O)NC(c1nnc2n1CCNCC2)C(C)C (stereo unspecified) | 65.5
85 | Cc1csc2c(N3CCC(Cn4cc(C(C)(C)O)nn4)CC3)ncnc12 | 79.3
86 | Cc1cc(C)n(CC2CCCCN2C(=O)c2ccc3c(c2)COC3)n1 (stereo unspecified) | 56.4
87 | Cc1cc(C(=O)N2CC[C@@H]3CO[C@@H](CN4CCCC4)[C@@H]3C2)no1 | 23.3
88 | O=c1[nH]c2cn(-c3ccc(F)cc3)c(=O)n2n1Cc1cccc(Cl)c1 | 9.48

Row | Compound | INHIBITION [%]
89 | CN1C(=O)C(c2ccccc2)CC12CCN(CCOCCO)CC2 (stereo unspecified) | -26.4
90 | COc1c(CNCc2ccc(CN(C)C)cc2)c(C)nn1C | -15.8
91 | Cc1cc(C2CCCN2Cc2ccc(C(=O)Nc3nccs3)cc2)on1 (stereo unspecified) | 7.97
92 | Cc1ccc(N2CCO[C@H]3CN(Cc4cnn(C)c4)C[C@H]32)nn1 | 25.6
93 | Cn1nc(C2CCNC2)c2c(C(=O)NC3CC3)cc(C3CC3)nc21 (stereo unspecified) | 45.8
94 | CCn1ncc2c1C(COCC1CC1)N(Cc1nccs1)CC2 (stereo unspecified) | 13.7
95 | O=C(C[C@@H]1COC[C@H]2CN(C(=O)c3ccccn3)C[C@@H]12)N1CCCC1 | 6.72
96 | c1cnc(N2CCOC3(CCN(CC4CCOC4)CC3)C2)nc1 (stereo unspecified) | 8.64
97 | CCc1nc(C)sc1CN1CCc2[nH]nc(-c3ccc(F)c(F)c3)c2C1 | 37.2
98 | CC(C)CCNC(=O)C1CCCN1C(=O)Nc1cccc(F)c1 (stereo unspecified) | -11.4
99 | CC(C)C(C)n1nccc1NC(=O)Cn1cnc2ccccc21 (stereo unspecified) | -8.99
100 | Cc1ccc2c(c1)[C@@H](CC(=O)N(C)C)CCO2 | 14.5
101 | Cc1ccc(C(=O)N2CCOC(c3nc(-c4ncccn4)no3)C2)cc1 (stereo unspecified) | 11.1
102 | c1cncc(CN2CCn3cc(CN4CCCCC4)nc3C2)c1 | 35.8
103 | O=C(Cc1csc(-c2ccccn2)n1)NCCCN1CCCCCC1=O | 9.76
104 | CCCn1nc(C)c(C(=O)N(C)[C@@H]2CC[C@@H](OC)[C@@H]2O)c1C | 40.65
105 | Cc1nc2sccn2c1CNC1(c2ccccc2F)CCCC1 | 52.4
106 | CN(C)C(=O)N1CCC(C(=O)N2CCOC(CC3CCCCC3)C2)CC1 (stereo unspecified) | 22.2
